For 14 compounds, growth results are on record in PubChem BioAssay (NCI).

Among the test systems are NCI/ADR-RES ovarian; BT-549 breast; MDA-MB-435 melanoma; SW-620 colon; MCF7 breast; HCT-116 colon; HCC-2998 colon; KM12 colon; T-47D breast.
Common to all, as to test: NCI-60 one-dose screen, 48 h (100 = growth as untreated, 0 = no growth, -100 = all killed)
Holding throughout (conditions): 10 µM unless noted

Each structure is given as a SMILES string. Compounds without any hit were thinned out: in the full panel of roughly 83,000, 20% have a hit.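 Testing used 96-well plates and a 48-hour single-concentration exposure. Example: -40 means 40% of the starting cells died.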 Unmarked numbers belong to inactive results. Calls of active or inactive are those of the source. The calls were made as follows: active = growth percent below 10; inactive = the rest.

For the compound `O=C(CC1(O)C(=O)N(Cc2ccccc2)c2ccc(Br)cc21)c1ccc(C(=O)NCC2CCC3(CC2)OOC2(CCCCC2)OO3)cc1` (stereo unspecified), the growth with NCI/ADR-RES ovarian was -44.8% (active); with BT-549 breast, 33.9%; in the assay with MDA-MB-435 melanoma, 4.94% (active); in the assay on SW-620 colon, -16.5% (active); in the assay with MCF7 breast it was 31.5%; in the assay with HCT-116 colon, 35.5%. Also, the growth in the assay on HCC-2998 colon is 102%; with KM12 colon it was -57.5% (active).
Consider `CC(=O)OC1C(OC/C2=C/C3[C@@H](C(C)C)CC=C(C)[C@@H]3CC(OC(=O)/C=C/c3cn(C)cn3)[C@]3(C)C=C[C@@]2(O)O3)OCC(O)C1O` (stereo partly specified), for which the growth in the assay on NCI/ADR-RES ovarian is 80.8%; with BT-549 breast, -14.3% (active); in the assay on MDA-MB-435 melanoma it was -52.3% (active); in the assay on SW-620 colon, 35.8%; with MCF7 breast, 13.5%; in the assay on HCT-116 colon, 4.11% (active). The figures for the growth with HCC-2998 colon and in the assay on KM12 colon were -44.1% (active) and 14.1%, respectively.
`O=C(N/N=C\c1ccc(N(CCCl)CCCl)cc1)c1cccc([N+](=O)[O-])c1`: the growth in the assay with NCI/ADR-RES ovarian was 88.1%; in the assay with BT-549 breast, 96%; with MDA-MB-435 melanoma, 105%; with SW-620 colon, 100%; in the assay on MCF7 breast it was 79.9%; in the assay on HCT-116 colon, 97%. The figures for the growth in the assay with HCC-2998 colon and with KM12 colon were 101% and 93.6%, respectively.
In the case of `CC[C@H](C)[C@H](NC(=O)C12C3C4C1C1C2C3C41NC)C(=O)N(C)[C@H](C[C@@H](OC(C)=O)c1nc(C(=O)N[C@@H](Cc2ccccc2)C[C@H](C)C(=O)OC)cs1)C(C)C` (stereo partly specified), the growth in the assay on NCI/ADR-RES ovarian was 72.6%; with BT-549 breast, 2.04% (active); in the assay on MDA-MB-435 melanoma, -27.9% (active); in the assay with SW-620 colon it was 21.6%; with MCF7 breast, 17.2%; with HCT-116 colon it was 4% (active). Further, the growth was 15.9% in the assay with HCC-2998 colon and 15% in the assay on KM12 colon.
Turning to `Fc1ccc(C2=CCNCC2)cc1`, the growth with NCI/ADR-RES ovarian is 78.6%; with T-47D breast, 99.2%; in the assay with MDA-MB-435 melanoma, 102%; in the assay with SW-620 colon, 104%; in the assay on MCF7 breast, 93.9%; in the assay with HCT-116 colon, 109%. In addition, the growth with KM12 colon is 109%.
On to `COc1cc(/C=C\c2cc(OC)c(OC)c(OC)c2)cc(NS(=O)(=O)c2cccc(Cl)c2)c1OC`, for which the growth in the assay on NCI/ADR-RES ovarian is 7.73% (active); in the assay on BT-549 breast, 24.1%; in the assay on MDA-MB-435 melanoma it was -20.2% (active); in the assay with SW-620 colon, 25.4%; in the assay with MCF7 breast it was 7.6% (active); in the assay with HCT-116 colon, 2.62% (active). For the same compound, the growth is 13.9% in the assay on HCC-2998 colon and 5.83% (active) in the assay with KM12 colon.
Turning to `CCC(C)(C)[C@H](NC(=O)[C@H]1CCCCN1C)C(=O)N(C)[C@H](C[C@@H](OC(C)=O)c1nc(C(=O)N[C@@H](Cc2ccccc2)C[C@H](C)C(=O)O)cs1)C(C)C`, the growth in the assay on NCI/ADR-RES ovarian was 16.8%; in the assay on BT-549 breast, -34.7% (active); in the assay with MDA-MB-435 melanoma it was -47.2% (active); in the assay with SW-620 colon, 26.6%; in the assay with MCF7 breast, 23.9%; with HCT-116 colon, -10% (active). The growth was 22.2% with HCC-2998 colon and 4.26% (active) in the assay on KM12 colon.
With `Oc1c(CCl)cc(Cl)cc1CCl`, the growth with NCI/ADR-RES ovarian is 102%; in the assay with T-47D breast, 102%; in the assay on MDA-MB-435 melanoma, 102%; in the assay with SW-620 colon it was 115%; in the assay on MCF7 breast, 105%; with HCT-116 colon, 115%. Besides, the growth in the assay with HCC-2998 colon was 96.5%; with KM12 colon, 105%.
For the compound `COc1cc(C=Nc2cccc(C(=O)O)c2)ccc1N(CCCl)CCCl`, the growth with NCI/ADR-RES ovarian was 103%; in the assay on BT-549 breast, 103%; in the assay with MDA-MB-435 melanoma it was 91.5%; in the assay with SW-620 colon it was 90.4%; in the assay with MCF7 breast, 95.2%; in the assay with HCT-116 colon it was 104%. Further, the growth in the assay with HCC-2998 colon was 74.4%; in the assay with KM12 colon, 57.3%.
Consider `CC1=C(O)[C@@](C)(CCCCC[C@H](C)CCCCc2ccc(O)cc2)OOC1=O`, for which the growth in the assay on NCI/ADR-RES ovarian was 88.5%; in the assay on BT-549 breast, 97.4%; in the assay with MDA-MB-435 melanoma, 82.6%; in the assay with SW-620 colon it was 109%; with MCF7 breast, 98.8%; in the assay on HCT-116 colon it was 88.6%. The growth with HCC-2998 colon was 115%; in the assay on KM12 colon it was 90.1%.
Consider `CN(CCCCN(C)CCOS(C)(=O)=O)CCOS(C)(=O)=O`, for which the growth in the assay with NCI/ADR-RES ovarian is 76.3%; in the assay with T-47D breast it was 81.1%; in the assay with MDA-MB-435 melanoma, 101%; in the assay with SW-620 colon it was 74.1%; in the assay with MCF7 breast, 71.2%; with HCT-116 colon, 81.4%. Further, the growth was 58.4% in the assay with HCC-2998 colon and 95.1% with KM12 colon.
For `CC12CCC(O)CC1=CCC1C2CCC2(C)C(O)CCC12` (stereo unspecified), the growth is 110% with NCI/ADR-RES ovarian; 99.4% with T-47D breast; 104% in the assay with MDA-MB-435 melanoma; 105% in the assay with SW-620 colon; 116% in the assay with MCF7 breast; 104% with HCT-116 colon. Further, the growth in the assay with HCC-2998 colon is 109%; with KM12 colon it was 105%.
With `CNC(=O)Oc1ccc(C(C)(C)C)cc1OC(=O)NC`, the growth with NCI/ADR-RES ovarian is 104%; in the assay on T-47D breast it was 98.9%; with MDA-MB-435 melanoma it was 97%; in the assay with SW-620 colon, 94.8%; with MCF7 breast it was 93.9%; with HCT-116 colon, 93%. Moreover, the growth in the assay on HCC-2998 colon is 103%; in the assay on KM12 colon it was 99.8%.
Consider `O=[N+]([O-])c1c(Br)sc(Br)c1[N+](=O)[O-]`, for which the growth in the assay with NCI/ADR-RES ovarian was -23.6% (active); in the assay with T-47D breast, -6.93% (active); with MDA-MB-435 melanoma it was 17.5%; in the assay with SW-620 colon it was -77% (active); with MCF7 breast, 23.3%; in the assay with HCT-116 colon, -85.2% (active). Besides, the growth with HCC-2998 colon is 68%; in the assay with KM12 colon, 64.1%.
